The text below walks through data of PMC11006913.

Experiment [1] has as its target NKX3-2 (Homo sapiens, UniProt P78367 192-278, P234S). The experiment can be described thus: PBM; 200 nM protein, PBS. Conditions: dsDNA, one strand shown.
In experiment [2] the target is NKX3-2 (Homo sapiens, UniProt P78367 192-278). The experiment in a line: PBM; 200 nM protein, PBS. Conditions: dsDNA, one strand shown.
NKX3-2 (Homo sapiens, UniProt P78367 192-278), sequence (P78367 192-278): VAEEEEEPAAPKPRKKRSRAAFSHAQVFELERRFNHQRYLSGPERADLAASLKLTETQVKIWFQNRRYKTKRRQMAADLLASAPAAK

NKX3-2 (Homo sapiens, UniProt P78367 192-278, P234S), sequence (P78367 192-278 P234S): as the sequence (P78367 192-278) above, with P43S counted along it

As for GGCGCGCA, the binding signal with NKX3-2 [1] is 10.6 upbm affinity estimate (log intensity, higher = more binding, comparable within an allelic series); with NKX3-2 [2] it was 10.6 upbm affinity estimate (log intensity, higher = more binding, comparable within an allelic series).

Take CAAACCAG: the binding signal was 10.6 upbm affinity estimate (log intensity, higher = more binding, comparable within an allelic series) in the experiment with NKX3-2 [1] and 10.7 upbm affinity estimate (log intensity, higher = more binding, comparable within an allelic series) in the experiment with NKX3-2 [2].

Consider AAGGGCCT, for which the binding signal in the experiment with NKX3-2 [1] is 11.9 upbm affinity estimate (log intensity, higher = more binding, comparable within an allelic series); in the experiment with NKX3-2 [2], 12 upbm affinity estimate (log intensity, higher = more binding, comparable within an allelic series).

As to GCCACTCA, the binding signal is 12.6 upbm affinity estimate (log intensity, higher = more binding, comparable within an allelic series) with NKX3-2 [1] and 12.7 upbm affinity estimate (log intensity, higher = more binding, comparable within an allelic series) with NKX3-2 [2].

CCAGGTTA: the binding signal with NKX3-2 [1] is 10.6 upbm affinity estimate (log intensity, higher = more binding, comparable within an allelic series); with NKX3-2 [2] it was 10.8 upbm affinity estimate (log intensity, higher = more binding, comparable within an allelic series).

For ACTTACTG, the binding signal was 11.6 upbm affinity estimate (log intensity, higher = more binding, comparable within an allelic series) with NKX3-2 [1] and 11.7 upbm affinity estimate (log intensity, higher = more binding, comparable within an allelic series) with NKX3-2 [2].

Turning to AAACCGCG, the binding signal with NKX3-2 [1] was 10.5 upbm affinity estimate (log intensity, higher = more binding, comparable within an allelic series); in the experiment with NKX3-2 [2], 10.5 upbm affinity estimate (log intensity, higher = more binding, comparable within an allelic series).

In the case of CAGGTAGC, the binding signal was 10.7 upbm affinity estimate (log intensity, higher = more binding, comparable within an allelic series) with NKX3-2 [1] and 10.7 upbm affinity estimate (log intensity, higher = more binding, comparable within an allelic series) with NKX3-2 [2].

In the case of GGTCAAAC, the binding signal with NKX3-2 [1] was 10.5 upbm affinity estimate (log intensity, higher = more binding, comparable within an allelic series); with NKX3-2 [2], 10.5 upbm affinity estimate (log intensity, higher = more binding, comparable within an allelic series).

Regarding GGCCTCAC, the binding signal was 10.5 upbm affinity estimate (log intensity, higher = more binding, comparable within an allelic series) with NKX3-2 [1] and 10.6 upbm affinity estimate (log intensity, higher = more binding, comparable within an allelic series) with NKX3-2 [2].

In the case of AATGCGGT, the binding signal in the experiment with NKX3-2 [1] was 10.7 upbm affinity estimate (log intensity, higher = more binding, comparable within an allelic series); with NKX3-2 [2], 10.8 upbm affinity estimate (log intensity, higher = more binding, comparable within an allelic series).

Take CAAGGGTC: the binding signal was 11.7 upbm affinity estimate (log intensity, higher = more binding, comparable within an allelic series) with NKX3-2 [1] and 11.8 upbm affinity estimate (log intensity, higher = more binding, comparable within an allelic series) in the experiment with NKX3-2 [2].

As to GAGGCAGC, the binding signal in the experiment with NKX3-2 [1] was 10.4 upbm affinity estimate (log intensity, higher = more binding, comparable within an allelic series); with NKX3-2 [2] it was 10.4 upbm affinity estimate (log intensity, higher = more binding, comparable within an allelic series).

As for ACCGCTGG, the binding signal with NKX3-2 [1] was 10.5 upbm affinity estimate (log intensity, higher = more binding, comparable within an allelic series); with NKX3-2 [2], 10.5 upbm affinity estimate (log intensity, higher = more binding, comparable within an allelic series).

Take ACGGTGTC: the binding signal is 10.6 upbm affinity estimate (log intensity, higher = more binding, comparable within an allelic series) with NKX3-2 [1] and 10.6 upbm affinity estimate (log intensity, higher = more binding, comparable within an allelic series) with NKX3-2 [2].

Consider GGGCGGAA, for which the binding signal with NKX3-2 [1] was 10.7 upbm affinity estimate (log intensity, higher = more binding, comparable within an allelic series); with NKX3-2 [2], 10.7 upbm affinity estimate (log intensity, higher = more binding, comparable within an allelic series).

Turning to GCACCCAA, the binding signal in the experiment with NKX3-2 [1] is 10.6 upbm affinity estimate (log intensity, higher = more binding, comparable within an allelic series); in the experiment with NKX3-2 [2], 10.6 upbm affinity estimate (log intensity, higher = more binding, comparable within an allelic series).

Regarding AAGTGACG, the binding signal with NKX3-2 [1] is 11.7 upbm affinity estimate (log intensity, higher = more binding, comparable within an allelic series); with NKX3-2 [2], 11.9 upbm affinity estimate (log intensity, higher = more binding, comparable within an allelic series).

Regarding AGAGAGGA, the binding signal in the experiment with NKX3-2 [1] was 11.5 upbm affinity estimate (log intensity, higher = more binding, comparable within an allelic series); with NKX3-2 [2], 11.6 upbm affinity estimate (log intensity, higher = more binding, comparable within an allelic series).

Turning to CTCTTGCC, the binding signal with NKX3-2 [1] was 11.4 upbm affinity estimate (log intensity, higher = more binding, comparable within an allelic series); with NKX3-2 [2] it was 11.5 upbm affinity estimate (log intensity, higher = more binding, comparable within an allelic series).

For GCCGTGCC, the binding signal in the experiment with NKX3-2 [1] was 10.6 upbm affinity estimate (log intensity, higher = more binding, comparable within an allelic series); with NKX3-2 [2], 10.6 upbm affinity estimate (log intensity, higher = more binding, comparable within an allelic series).

For GAGAGTAC, the binding signal was 12 upbm affinity estimate (log intensity, higher = more binding, comparable within an allelic series) with NKX3-2 [1] and 12.1 upbm affinity estimate (log intensity, higher = more binding, comparable within an allelic series) with NKX3-2 [2].

Take GAGACCGC: the binding signal is 10.7 upbm affinity estimate (log intensity, higher = more binding, comparable within an allelic series) in the experiment with NKX3-2 [1] and 10.7 upbm affinity estimate (log intensity, higher = more binding, comparable within an allelic series) with NKX3-2 [2].

Take CTGCATCC: the binding signal is 10.6 upbm affinity estimate (log intensity, higher = more binding, comparable within an allelic series) with NKX3-2 [1] and 10.7 upbm affinity estimate (log intensity, higher = more binding, comparable within an allelic series) with NKX3-2 [2].

As for AAAAGGGT, the binding signal was 11.5 upbm affinity estimate (log intensity, higher = more binding, comparable within an allelic series) with NKX3-2 [1] and 11.6 upbm affinity estimate (log intensity, higher = more binding, comparable within an allelic series) with NKX3-2 [2].

Turning to CAAGTGCG, the binding signal with NKX3-2 [1] is 12.2 upbm affinity estimate (log intensity, higher = more binding, comparable within an allelic series); with NKX3-2 [2], 12.3 upbm affinity estimate (log intensity, higher = more binding, comparable within an allelic series).

As to ACGGCGGG, the binding signal with NKX3-2 [1] is 10.4 upbm affinity estimate (log intensity, higher = more binding, comparable within an allelic series); with NKX3-2 [2], 10.4 upbm affinity estimate (log intensity, higher = more binding, comparable within an allelic series).

Turning to AGCCGCGC, the binding signal was 10.5 upbm affinity estimate (log intensity, higher = more binding, comparable within an allelic series) with NKX3-2 [1] and 10.5 upbm affinity estimate (log intensity, higher = more binding, comparable within an allelic series) with NKX3-2 [2].

Turning to AGGCATGG, the binding signal with NKX3-2 [1] was 10.6 upbm affinity estimate (log intensity, higher = more binding, comparable within an allelic series); in the experiment with NKX3-2 [2], 10.5 upbm affinity estimate (log intensity, higher = more binding, comparable within an allelic series).
